Measured values reported in PubChem BioAssay (NCATS).
Records with an inconclusive call do not appear. The source made the active and inactive calls. Calls follow the shape of the dose curve; as a rule, active = well fitted inhibition curve with a large enough effect; inconclusive = small, poorly fitted or top-dose-only effect; inactive = flat fitted curve, though single readings scatter.

How the values were obtained:
Assay in all cases: qHTS profiling for inhibitors of Plasmodium falciparum proliferation (AID 504749); also: nearly all actives have a fitted effect of over 60% in size
Conditions in all cases: P. falciparum in erythrocytes, SYBR Green DNA, 72 h; series mostly up to 28.7 µM
[1] = system: ATS95
How it was run: (§1)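 Infected RBCs, 0.3% parasitemia/2.5% Hct final; cpd 72 h, 37 C, 5% CO2; lysis buffer with saponin/triton/SYBR Green I, o/n RT dark; FI 485/535; norm. to artemisinin (0.29 uM) and DMSO.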

[2] = system: C2A
How it was run: as §1

[3] = system: CP185
How it was run: as §1

[4] = system: CP191
How it was run: as §1

[5] = system: CP192
How it was run: as §1

[6] = system: CP194
How it was run: as §1

[7] = system: CP201
How it was run: as §1

[8] = system: CP203
How it was run: as §1

[9] = system: CP211
How it was run: as §1

[10] = system: CP215
How it was run: as §1

[11] = system: CP217
How it was run: as §1

[12] = system: CP237
How it was run: as §1

[13] = system: CP238
How it was run: as §1

[14] = system: CP247
How it was run: as §1

[15] = system: CP250
How it was run: as §1

[16] = system: CP252
How it was run: as §1

[17] = system: CP256
How it was run: as §1

[18] = system: CP260
How it was run: as §1

[19] = system: CP262
How it was run: as §1

[20] = system: CP265
How it was run: as §1

Measured: Potency

NCC1(CC(=O)O)CCCCC1
inactive: all assays above

CC(C)CC(N(C)C)C1(c2ccc(Cl)cc2)CCC1 (centres undefined)
inactive: all assays above

NN=C(N)N
inactive: all assays above

CC[N+](CC)(CC)CC
not listed: [10]
inactive: all other assays above

C#CCOC(C(=O)OCCN(C)C)(c1ccccc1)c1ccccc1
inactive: all assays above

COc1ccc(C(=O)c2c(C)n(CCN3CCOCC3)c3ccccc23)cc1
not listed: [15]
inactive: all other assays above

NCC(CC(=O)O)c1ccc(Cl)cc1 (centres undefined)
inactive: all assays above

Cn1c(CCCC(=O)O)nc2cc(N(CCCl)CCCl)ccc21
inactive: all assays above

NCCc1cc(O)c(O)cc1O
inactive: all assays above

CN1CCN(C(=O)O[C@H]2c3nccnc3C(=O)N2c2ccc(Cl)cn2)CC1
inactive: all assays above

c1ccc2c(c1)OCC(C1=NCCN1)O2 (centres undefined)
not listed: [12] | [14] | [18]
inactive: all other assays above

CC[N+]1(C)CCCC(OC(=O)C(O)(c2ccccc2)c2ccccc2)C1 (centres undefined)
inactive: all assays above

CC(=O)[C@H]1CC[C@H]2[C@@H]3CC[C@H]4C[C@H](O)CC[C@]4(C)[C@H]3C(=O)C[C@]12C
inactive: all assays above

CCC(COC(=O)c1cc(OC)c(OC)c(OC)c1)(c1ccccc1)N(C)C (centres undefined)
not listed: [12]
inactive: all other assays above
